# According to PubChem BioAssay (NCI):
# About 79,000 compounds went through this panel and 15% of them were active in at least one assay; those are over-represented in the sample as a whole. Unmarked numbers belong to inactive results. The source made the active and inactive calls. Cut-off read from the data, not from the text of the source: active = growth inhibition above about 70%; inactive = the rest.
# Assays:
# [1] = NCI Yeast Anticancer Drug Screen. Data for the rad52 strain (AID 147);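 note: 0% = growth of vehicle-treated control cultures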; conditions: S. cerevisiae rad52 mutant growth inhibition, active compounds read high
# In short: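 Screen used a yeast mutant impaired in DNA repair. After compound exposure, growth was measured. Values reflect inhibition compared with vehicle-treated cells.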
# [2] = NCI Yeast Anticancer Drug Screen. Data for the wt1 strain (AID 149);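 note: 0% = growth of vehicle-treated wt1 cultures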; conditions: S. cerevisiae wt1 strain (SPY 50644) growth inhibition, active compounds read high
# In short: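 Yeast wt1 strain exposed to compounds; growth inhibition measured relative to vehicle-treated controls.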
# [3] = NCI Yeast Anticancer Drug Screen. Data for the rad50EPP+ strain (AID 151);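 note: 0% = growth of vehicle-treated control cultures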; conditions: S. cerevisiae rad50 mutant strain, active compounds read high
# In short: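 Exposing the rad50EPP+ strain to each compound, growth was compared with vehicle-only cultures to give inhibition.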
# [4] = NCI Yeast Anticancer Drug Screen. Data for the mgt1 strain (AID 153); conditions: S. cerevisiae mgt1 mutant growth inhibition, active compounds read high
# In short: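 Genetically defined yeast (mgt1) treated with compound; inhibition of growth expressed against vehicle-treated controls.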
# [5] = NCI Yeast Anticancer Drug Screen. Data for the rad50 strain (AID 155);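 note: 0% = growth of vehicle-only cultures of the same strain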; conditions: S. cerevisiae rad50 strain growth inhibition, active compounds read high
# In short: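 Yeast carrying a defined DNA repair defect were exposed to test compounds, and growth was compared with vehicle-treated controls to give percent inhibition.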
# [6] = NCI Yeast Anticancer Drug Screen. Data for the mec2-1 strain (AID 157); conditions: S. cerevisiae mec2-1 strain, active compounds read high
# In short: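 Readout is yeast growth inhibition, normalised to vehicle-treated controls, in the mec2-1 strain exposed to compound.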
# [7] = NCI Yeast Anticancer Drug Screen. Data for the rad14 strain (AID 159);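 note: 0% = growth of vehicle-treated control cultures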; conditions: S. cerevisiae rad14 strain growth inhibition, active compounds read high
# In short: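 Yeast cells carrying a defined DNA-repair defect were exposed to compounds, and growth inhibition was calculated relative to vehicle-treated control cultures.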
# [8] = NCI Yeast Anticancer Drug Screen. Data for the sgs1 mgt1 strain (AID 161);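 note: 0% = growth of cultures given vehicle only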; conditions: S. cerevisiae sgs1 mgt1 strain, active compounds read high
# In short: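 Growth of a repair-deficient yeast mutant was monitored after compound treatment and expressed as inhibition relative to vehicle-treated cultures.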
# [9] = NCI Yeast Anticancer Drug Screen. Data for the CLN2oe strain (AID 163);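 note: 0% = growth of vehicle-only control cultures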; conditions: S. cerevisiae CLN2oe strain, active compounds read high
# In short: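 Values reflect how much compound exposure reduced yeast growth, referenced to vehicle-exposed cells. Assay organism is a strain with a defined genetic change affecting cell-cycle control.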
# [10] = NCI Yeast Anticancer Drug Screen. Data for the cln2 rad14 strain (AID 165);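 note: 0% = growth equal to vehicle treated cultures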; conditions: S. cerevisiae cln2 rad14 strain, active compounds read high
# In short: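 Relative to vehicle controls, growth inhibition of compound-treated cln2 rad14 yeast was recorded.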
# [11] = NCI Yeast Anticancer Drug Screen. Data for the bub3 strain (AID 167); conditions: S. cerevisiae bub3 mutant strain, active compounds read high
# In short: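 Compounds were applied to a genetically altered yeast strain carrying a cell-cycle control defect. Growth inhibition was scored against vehicle-treated controls.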
# [12] = NCI Yeast Anticancer Drug Screen. Data for the wt2 strain (AID 169);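 note: 0% = growth of vehicle-treated yeast cultures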; conditions: S. cerevisiae wt2 strain growth inhibition, active compounds read high
# In short: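 Values express reduction in yeast growth under compound treatment, referenced to vehicle-treated cells.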
# [13] = NCI Yeast Anticancer Drug Screen. Data for the mlh1 strain (AID 171);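 note: 0% = growth of vehicle-treated control cultures of the same strain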; conditions: S. cerevisiae mlh1 strain growth inhibition, active compounds read high
# In short: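 Steps: expose the defined-mutant yeast strain to compound; expose a parallel culture to vehicle; measure growth; express compound effect as inhibition relative to the vehicle culture.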
# [14] = NCI Yeast Anticancer Drug Screen. Data for the sgs1 strain (AID 173);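 note: 0% = growth of vehicle-only control cultures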; conditions: S. cerevisiae sgs1 mutant, active compounds read high
# In short: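 Treat defined-mutant yeast with compound; measure growth; calculate inhibition relative to vehicle-treated cells.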
# [15] = NCI Yeast Anticancer Drug Screen. Data for the mlh1 rad18 strain (AID 175); conditions: S. cerevisiae mlh1 rad18 strain growth inhibition, active compounds read high
# In short: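 Test agents were incubated with a yeast strain of defined genotype (DNA damage repair defect). Inhibition of growth was derived by comparison with vehicle-exposed cultures.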
# [16] = NCI Yeast Anticancer Drug Screen. Data for the rad18 strain (AID 177); conditions: S. cerevisiae rad18 mutant growth inhibition, active compounds read high
# In short: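 A genetically defined yeast mutant impaired in DNA damage repair was treated with test compounds, then its growth was measured against cultures receiving vehicle alone.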
# [17] = at 5.0 µM (retest, dose inferred, filed as 0.5)
# [18] = at 50.0 µM (retest, dose inferred, filed as 5.0)
smiles,measurement,setting,value
C=C1CC(CCCl)(c2ccccc2)OC1=O (stereo unspecified),growth inhibition,[1]; at 1.2 µM,-37%
same,growth inhibition,[1]; at 3.7 µM,-25%
same,growth inhibition,[1]; at 11.0 µM,17%
same,growth inhibition,[1]; at 33.0 µM,88% (active)
same,growth inhibition,[1]; at 100.0 µM,99% (active)
same,growth inhibition,[2]; at 1.2 µM,-13%
same,growth inhibition,[2]; at 3.7 µM,-16%
same,growth inhibition,[2]; at 11.0 µM,25%
same,growth inhibition,[2]; at 33.0 µM,84% (active)
same,growth inhibition,[2]; at 100.0 µM,98% (active)
same,growth inhibition,[3]; at 1.2 µM,0%
same,growth inhibition,[3]; at 3.7 µM,2%
same,growth inhibition,[3]; at 11.0 µM,19%
same,growth inhibition,[3]; at 33.0 µM,48%
same,growth inhibition,[3]; at 100.0 µM,92% (active)
same,growth inhibition,[4]; at 1.2 µM,-25%
same,growth inhibition,[4]; at 3.7 µM,-3%
same,growth inhibition,[4]; at 11.0 µM,78% (active)
same,growth inhibition,[4]; at 33.0 µM,98% (active)
same,growth inhibition,[4]; at 100.0 µM,99% (active)
same,growth inhibition,[5]; at 1.2 µM,0%
same,growth inhibition,[5]; at 3.7 µM,13%
same,growth inhibition,[5]; [17],4%
same,growth inhibition,[5]; at 11.0 µM,33%
same,growth inhibition,[5]; at 33.0 µM,91% (active)
same,growth inhibition,[5]; [18],94% (active)
same,growth inhibition,[5]; at 50.0 µM,92.5% (active)
same,growth inhibition,[5]; at 100.0 µM,98% (active)
same,growth inhibition,[6]; at 1.2 µM,-4%
same,growth inhibition,[6]; at 3.7 µM,16%
same,growth inhibition,[6]; [17],13%
same,growth inhibition,[6]; at 11.0 µM,65%
same,growth inhibition,[6]; at 33.0 µM,93% (active)
same,growth inhibition,[6]; [18],98% (active)
same,growth inhibition,[6]; at 50.0 µM,93.5% (active)
same,growth inhibition,[6]; at 100.0 µM,99% (active)
same,growth inhibition,[7]; at 1.2 µM,-2%
same,growth inhibition,[7]; at 3.7 µM,25%
same,growth inhibition,[7]; at 11.0 µM,60%
same,growth inhibition,[7]; at 33.0 µM,95% (active)
same,growth inhibition,[7]; at 100.0 µM,99% (active)
same,growth inhibition,[8]; [17],-8%
same,growth inhibition,[8]; [18],96% (active)
same,growth inhibition,[8]; at 50.0 µM,93.5% (active)
same,growth inhibition,[9]; at 1.2 µM,4%
same,growth inhibition,[9]; at 3.7 µM,7%
same,growth inhibition,[9]; at 11.0 µM,24%
same,growth inhibition,[9]; at 33.0 µM,85% (active)
same,growth inhibition,[9]; at 100.0 µM,98% (active)
same,growth inhibition,[10]; [17],18%
same,growth inhibition,[10]; [18],93% (active)
same,growth inhibition,[10]; at 50.0 µM,90.9% (active)
same,growth inhibition,[11]; at 1.2 µM,-6%
same,growth inhibition,[11]; at 3.7 µM,37%
same,growth inhibition,[11]; [17],37%
same,growth inhibition,[11]; at 11.0 µM,76% (active)
same,growth inhibition,[11]; at 33.0 µM,96% (active)
same,growth inhibition,[11]; [18],98% (active)
same,growth inhibition,[11]; at 50.0 µM,92.4% (active)
same,growth inhibition,[11]; at 100.0 µM,99% (active)
same,growth inhibition,[12]; at 1.2 µM,-22%
same,growth inhibition,[12]; at 3.7 µM,-20%
same,growth inhibition,[12]; at 11.0 µM,38%
same,growth inhibition,[12]; at 33.0 µM,95% (active)
same,growth inhibition,[12]; at 100.0 µM,95% (active)
same,growth inhibition,[13]; at 1.2 µM,21%
same,growth inhibition,[13]; at 3.7 µM,35%
same,growth inhibition,[13]; at 11.0 µM,82% (active)
same,growth inhibition,[13]; at 33.0 µM,97% (active)
same,growth inhibition,[13]; at 100.0 µM,99% (active)
same,growth inhibition,[14]; at 1.2 µM,4%
same,growth inhibition,[14]; at 3.7 µM,2%
same,growth inhibition,[14]; at 11.0 µM,59%
same,growth inhibition,[14]; at 33.0 µM,96% (active)
same,growth inhibition,[14]; at 100.0 µM,99% (active)
same,growth inhibition,[15]; [17],22%
same,growth inhibition,[15]; [18],98% (active)
same,growth inhibition,[15]; at 50.0 µM,91.2% (active)
same,growth inhibition,[16]; at 1.2 µM,0%
same,growth inhibition,[16]; at 3.7 µM,13%
same,growth inhibition,[16]; at 11.0 µM,61%
same,growth inhibition,[16]; at 33.0 µM,94% (active)
same,growth inhibition,[16]; at 100.0 µM,99% (active)
COc1ccc(/C=C2\NC(=S)N(/C=C3\C(=O)Oc4ccccc4C3=O)C2=O)cc1,growth inhibition,[1]; at 1.2 µM,-1%
same,growth inhibition,[1]; at 3.7 µM,-1%
same,growth inhibition,[1]; at 11.0 µM,3%
same,growth inhibition,[1]; at 33.0 µM,5%
same,growth inhibition,[1]; at 100.0 µM,21%
same,growth inhibition,[2]; at 1.2 µM,1%
same,growth inhibition,[2]; at 3.7 µM,1%
same,growth inhibition,[2]; at 11.0 µM,1%
same,growth inhibition,[2]; at 33.0 µM,4%
same,growth inhibition,[2]; at 100.0 µM,15%
same,growth inhibition,[3]; at 1.2 µM,-2%
same,growth inhibition,[3]; at 3.7 µM,-3%
same,growth inhibition,[3]; at 11.0 µM,-1%
same,growth inhibition,[3]; at 33.0 µM,-1%
same,growth inhibition,[3]; at 100.0 µM,-2%
same,growth inhibition,[4]; at 1.2 µM,-5%
same,growth inhibition,[4]; at 3.7 µM,-5%
same,growth inhibition,[4]; at 11.0 µM,-3%
same,growth inhibition,[4]; at 33.0 µM,-8%
same,growth inhibition,[4]; at 100.0 µM,28%
same,growth inhibition,[5]; at 1.2 µM,-4%
same,growth inhibition,[5]; at 3.7 µM,4%
same,growth inhibition,[5]; [17],3%
same,growth inhibition,[5]; at 11.0 µM,-17%
same,growth inhibition,[5]; at 33.0 µM,5%
same,growth inhibition,[5]; [18],24%
same,growth inhibition,[5]; at 50.0 µM,70.2% (active)
same,growth inhibition,[5]; at 100.0 µM,20%
same,growth inhibition,[6]; at 1.2 µM,0%
same,growth inhibition,[6]; at 3.7 µM,1%
same,growth inhibition,[6]; [17],-1%
same,growth inhibition,[6]; at 11.0 µM,3%
same,growth inhibition,[6]; at 33.0 µM,15%
same,growth inhibition,[6]; [18],1%
same,growth inhibition,[6]; at 50.0 µM,56.2%
same,growth inhibition,[6]; at 100.0 µM,24%
same,growth inhibition,[7]; at 1.2 µM,1%
same,growth inhibition,[7]; at 3.7 µM,0%
same,growth inhibition,[7]; at 11.0 µM,2%
same,growth inhibition,[7]; at 33.0 µM,7%
same,growth inhibition,[7]; at 100.0 µM,21%
same,growth inhibition,[8]; [17],0%
same,growth inhibition,[8]; [18],8%
same,growth inhibition,[8]; at 50.0 µM,84.2% (active)
same,growth inhibition,[9]; at 1.2 µM,-6%
same,growth inhibition,[9]; at 3.7 µM,-6%
same,growth inhibition,[9]; at 11.0 µM,-9%
same,growth inhibition,[9]; at 33.0 µM,11%
same,growth inhibition,[9]; at 100.0 µM,34%
same,growth inhibition,[10]; [17],41%
same,growth inhibition,[10]; [18],26%
same,growth inhibition,[10]; at 50.0 µM,89.2% (active)
same,growth inhibition,[11]; at 1.2 µM,-3%
same,growth inhibition,[11]; at 3.7 µM,-2%
same,growth inhibition,[11]; [17],-5%
same,growth inhibition,[11]; at 11.0 µM,-2%
same,growth inhibition,[11]; at 33.0 µM,4%
same,growth inhibition,[11]; [18],4%
same,growth inhibition,[11]; at 50.0 µM,79.2% (active)
same,growth inhibition,[11]; at 100.0 µM,15%
same,growth inhibition,[12]; at 1.2 µM,-6%
same,growth inhibition,[12]; at 3.7 µM,-1%
same,growth inhibition,[12]; at 11.0 µM,-1%
same,growth inhibition,[12]; at 33.0 µM,5%
same,growth inhibition,[12]; at 100.0 µM,27%
same,growth inhibition,[13]; at 1.2 µM,-1%
same,growth inhibition,[13]; at 3.7 µM,1%
same,growth inhibition,[13]; at 11.0 µM,1%
same,growth inhibition,[13]; at 33.0 µM,9%
same,growth inhibition,[13]; at 100.0 µM,25%
same,growth inhibition,[14]; at 1.2 µM,0%
same,growth inhibition,[14]; at 3.7 µM,2%
same,growth inhibition,[14]; at 11.0 µM,2%
same,growth inhibition,[14]; at 33.0 µM,20%
same,growth inhibition,[14]; at 100.0 µM,35%
same,growth inhibition,[15]; [17],4%
same,growth inhibition,[15]; [18],2%
same,growth inhibition,[15]; at 50.0 µM,72.8% (active)
